Source: PMC5892938, “SARNAclust: Semi-automatic detection of RNA protein binding motifs from immunoprecipitation data”
In all, about 11,000 sequences were measured (“log2 fold change”: median about 0.00022, highest 2% from about 0.34 on). Some of the results follow.

The sequences below were run against GST-SBP-SLBP (stem-loop binding protein) (Homo sapiens, UniProt Q14493 1-270) (assay: targeted RNA Bind-n-Seq; RBNS binding buffer: 25 mM Tris pH 7.5, 150 mM KCl, 3 mM MgCl2, 0.1% Tween, 0.5 mg/mL BSA, 1 mM DTT; 27 nM protein, 750 pM RNA pool; temperature not stated; high values mean tight binding). Conditions: protein: recombinant; tags: N-terminal GST and SBP (pGEX6P1-SBP); structured_RNA.
How it was run: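 Read counts per sequence supply the binding signal, defined as the DEseq fold change on a binary-logarithm scale. These counts came from RNA of a designed, T7-transcribed oligo pool at 750 pM that bound 27 nM of GST-SBP-tagged protein, made in Rosetta(DE3) pLysS E. coli and glutathione-purified, in RBNS binding buffer. The bound RNA was reverse transcribed with a 10-nucleotide barcoded primer, PCR-amplified and sequenced on a MiSeq with 200-cycle paired-end reads, then processed with FLASH and HISAT2 and collapsed by barcode.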

Row | Sequence | binding signal [log2 fold change]
1 | GGUCACGUCUCAAUCAACUCUACUCCCAGGGAAAACCCUGGUAAUUUCAACAGCUCGCAGUCAAG | 0.454 ± 0.318
2 | GGUCACGUCUCAAUCAACUCAACUUCCAGGGAAAACCCUGGCAUUUUCAACAGCUCGCAGUCAAG | 0.305 ± 0.262
3 | GGUCACGUCUCAAUCAACUCUAUUCCCAGGGAAAACCCUGGCAUUUUCAACAGCUCGCAGUCAAG | 0.49 ± 0.262
4 | GGUCACGUCUCAAUCAACUCUUUUUCCAGGGAAACCCCUGGUAUACUCAACAGCUCGCAGUCAAG | 0.445 ± 0.233
5 | GGUCACGUCUCAAUCAACUCUAUUCCCAGGGAAACCCCUGGCAUACUCAACAGCUCGCAGUCAAG | 0.311 ± 0.273
6 | GGUCACGUCUCAAUCAACUCAAUCCCCAGGGAAAACCCUGGCAUACUCAACAGCUCGCAGUCAAG | 0.351 ± 0.232
7 | GGUCACGUCUCAAUCAACUCUUUUUCCAGGGAAAACCCUGGCAUGUUCAACAGCUCGCAGUCAAG | 0.34 ± 0.244
8 | GGUCACGUCUCAAUCAACUCUUUUUCCAGGGAAAACCCUGGCGUAUUCAACAGCUCGCAGUCAAG | 0.352 ± 0.225
9 | GGUCACGUCUCAAUCAACUCAGUUUCCAGGGAAAACCCUGGCUUUCUCAACAGCUCGCAGUCAAG | 0.31 ± 0.297
10 | GGUCACGUCUCAAUCAACUCUUCUCCCAGGGAAACCCCUGGCAUUCUCAACAGCUCGCAGUCAAG | 0.304 ± 0.257
11 | GGUCACGUCUCAAUCAACUCAUCUCCCAGGGAAAACCCUGGCAUUCUCAACAGCUCGCAGUCAAG | 0.367 ± 0.304
12 | GGUCACGUCUCAAUCAACUCCUUAGAGGGGGGGAAAACCCCUUUACCCUCGUUAUCAACAGCUCGCAGUCAAG | 0.302 ± 0.406
13 | GGUCACGUCUCAAUCAACUCCUUAGAGGGGGGGAAAACCCCUUUACCCUCAACUUCAACAGCUCGCAGUCAAG | 0.489 ± 0.43
14 | GGUCACGUCUCAAUCAACUCAAUGGAGGGGGGGAAAACCCCUUUACCCUCAAAAUCAACAGCUCGCAGUCAAG | 0.547 ± 0.434
15 | GGUCACGUCUCAAUCAACUCCUUAGAGGGGGGGAAAACCCCUUUACCCUCAAAAUCAACAGCUCGCAGUCAAG | 0.546 ± 0.43
16 | GGUCACGUCUCAAUCAACUCCUUAGAGGGGGGGAAAACCCCUUUACCCUCAACCUCAACAGCUCGCAGUCAAG | 0.395 ± 0.407
17 | GGUCACGUCUCAAUCAACUCCCCAGAGGGGGGGAAAACCCCUUUACCCUCAUCCUCAACAGCUCGCAGUCAAG | 0.566 ± 0.415
18 | GGUCACGUCUCAAUCAACUCAUAGGAGGGGGGGAAAACCCCUUUACCCUCAUCAUCAACAGCUCGCAGUCAAG | 0.315 ± 0.446
19 | GGUCACGUCUCAAUCAACUCUUCAGAGGGGGGGAAAACCCCUUUACCCUCACAAUCAACAGCUCGCAGUCAAG | 0.311 ± 0.418
20 | GGUCACGUCUCAAUCAACUCAUAGGAGGGGGGGAAAACCCCUUUACCCUCAACUUCAACAGCUCGCAGUCAAG | 0.451 ± 0.453
21 | GGUCACGUCUCAAUCAACUCAUCAGAGGGGGGGAAAACCCCUUUACCCUCAUCCUCAACAGCUCGCAGUCAAG | 0.388 ± 0.447
22 | GGUCACGUCUCAAUCAACUCAUCAGAGGGGGGGAAAACCCCUUUACCCUCAACUUCAACAGCUCGCAGUCAAG | 0.39 ± 0.431
23 | GGUCACGUCUCAAUCAACUCCUUAGAGGGGGGGAAAACCCCUUUGCCCUCACCGUCAACAGCUCGCAGUCAAG | 0.412 ± 0.444
24 | GGUCACGUCUCAAUCAACUCCUUAGAGGGGGGGAAAACCCCUUUGCCCUCAACAUCAACAGCUCGCAGUCAAG | 0.411 ± 0.394

Row | Sequence | binding signal [log2 fold change]
25 | GGUCACGUCUCAAUCAACUCCUUAGAGGGGGGGAAAACCCCUUUGCCCUCCGUAUCAACAGCUCGCAGUCAAG | 0.307 ± 0.406
26 | GGUCACGUCUCAAUCAACUCCUUAGAGGGGGGGAAAACCCCUUUGCCCUCGUUUUCAACAGCUCGCAGUCAAG | 0.342 ± 0.445
27 | GGUCACGUCUCAAUCAACUCUACGGCAGGAGUUUACUCCUGGAAUCUCAACAGCUCGCAGUCAAG | 0.318 ± 0.232
28 | GGUCACGUCUCAAUCAACUCAAAAGAGGGGGGGAAAACCCCUUUACCCUCACCAUCAACAGCUCGCAGUCAAG | 0.563 ± 0.413
29 | GGUCACGUCUCAAUCAACUCUCUAGAGGGGGGGAAAACCCCUUUACCCUCACCAUCAACAGCUCGCAGUCAAG | 0.354 ± 0.424
30 | GGUCACGUCUCAAUCAACUCAACAGAGGGGGGGAAAACCCCUUUACCCUCACCAUCAACAGCUCGCAGUCAAG | 0.341 ± 0.391
31 | GGUCACGUCUCAAUCAACUCAAUAGAGGGGGGGAAAACCCCUUUACCCUCACCAUCAACAGCUCGCAGUCAAG | 0.306 ± 0.41
32 | GGUCACGUCUCAAUCAACUCCACAGAGGGGGGGAAAACCCCUUUACCCUCCAUCUCAACAGCUCGCAGUCAAG | 0.416 ± 0.406
33 | GGUCACGUCUCAAUCAACUCCAAGGAGGGGGGGAAAACCCCUUUACCCUCAAUCUCAACAGCUCGCAGUCAAG | 0.482 ± 0.442
34 | GGUCACGUCUCAAUCAACUCCCUAGAGGGGGGGAAAACCCCUUUACCCUCAAUGUCAACAGCUCGCAGUCAAG | 0.558 ± 0.455
35 | GGUCACGUCUCAAUCAACUCCCUAGAGGGGGGGAAAACCCCUUUACCCUCACAAUCAACAGCUCGCAGUCAAG | 0.389 ± 0.428
36 | GGUCACGUCUCAAUCAACUCUUUCUCAGGAGUUUACUCCUGUAUAUUCAACAGCUCGCAGUCAAG | 0.355 ± 0.213
37 | GGUCACGUCUCAAUCAACUCAAUCUCAGGAGUUUUCUCCUGUAUACUCAACAGCUCGCAGUCAAG | 0.429 ± 0.219
38 | GGUCACGUCUCAAUCAACUCUUUCUCAGGAGUUUCCUCCUGUUUACUCAACAGCUCGCAGUCAAG | 0.312 ± 0.17
39 | GGUCACGUCUCAAUCAACUCAUCGUCAGGAGUUUUCUCCUGUAAACUCAACAGCUCGCAGUCAAG | 0.313 ± 0.233
40 | GGUCACGUCUCAAUCAACUCAUCGCCAGGAGUUUGCUCCUGUAUUUUCAACAGCUCGCAGUCAAG | 0.321 ± 0.274
41 | GGUCACGUCUCAAUCAACUCUAUCUCAGGAGUUUACUCCUGUAUAUUCAACAGCUCGCAGUCAAG | 0.337 ± 0.252
42 | GGUCACGUCUCAAUCAACUCAAACGAGGGGGGGAAAACCCCUUUACCCUCCAUAUCAACAGCUCGCAGUCAAG | 0.344 ± 0.458
43 | GGUCACGUCUCAAUCAACUCAUACGAGGGGGGGAAAACCCCUUUACCCUCUCCAUCAACAGCUCGCAGUCAAG | 0.329 ± 0.398
44 | GGUCACGUCUCAAUCAACUCCAUCGAGGGGGGGAAAACCCCUUUACCCUCAAUAUCAACAGCUCGCAGUCAAG | 0.429 ± 0.437
45 | GGUCACGUCUCAAUCAACUCCAUCGAGGGGGGGAAAACCCCUUUACCCUCCAAUUCAACAGCUCGCAGUCAAG | 0.49 ± 0.445
46 | GGUCACGUCUCAAUCAACUCAGAAGAGGGGGGGAAAACCCCUUUACCCUCCAAAUCAACAGCUCGCAGUCAAG | 0.431 ± 0.433
47 | GGUCACGUCUCAAUCAACUCCAAAGAGGGGGGGAAAACCCCUUUACCCUCCGUUUCAACAGCUCGCAGUCAAG | 0.395 ± 0.435
48 | GGUCACGUCUCAAUCAACUCCAAAGAGGGGGGGAAAACCCCUUUACCCUCCGCAUCAACAGCUCGCAGUCAAG | 0.352 ± 0.42

Row | Sequence | binding signal [log2 fold change]
49 | GGUCACGUCUCAAUCAACUCCAAAGAGGGGGGGAAAACCCCUUUACCCUCAACCUCAACAGCUCGCAGUCAAG | 0.316 ± 0.391
50 | GGUCACGUCUCAAUCAACUCCAAAGAGGGGGGGAAAACCCCUUUACCCUCACUUUCAACAGCUCGCAGUCAAG | 0.398 ± 0.419
51 | GGUCACGUCUCAAUCAACUCCAAAGAGGGGGGGAAAACCCCUUUACCCUCGUCCUCAACAGCUCGCAGUCAAG | 0.369 ± 0.406
52 | GGUCACGUCUCAAUCAACUCCAAAGAGGGGGGGAAAACCCCUUUACCCUCCACAUCAACAGCUCGCAGUCAAG | 0.399 ± 0.418
53 | GGUCACGUCUCAAUCAACUCUAUCGAGGGGGGGAAAACCCCUUUACCCUCACACUCAACAGCUCGCAGUCAAG | 0.573 ± 0.408
54 | GGUCACGUCUCAAUCAACUCAAUCGAGGGGGGGAAAACCCCUUUACCCUCACUCUCAACAGCUCGCAGUCAAG | 0.375 ± 0.412
55 | GGUCACGUCUCAAUCAACUCCAUCGAGGGGGGGAAAACCCCUUUACCCUCACUCUCAACAGCUCGCAGUCAAG | 0.322 ± 0.422
56 | GGUCACGUCUCAAUCAACUCUCCCGAGGGGGGGAAAACCCCUUUACCCUCACUAUCAACAGCUCGCAGUCAAG | 0.31 ± 0.449
57 | GGUCACGUCUCAAUCAACUCACACGAGGGGGGGAAAACCCCUUUACCCUCUCUAUCAACAGCUCGCAGUCAAG | 0.553 ± 0.407
58 | GGUCACGUCUCAAUCAACUCUUCCGAGGGGGGGAAAACCCCUUUACCCUCACUAUCAACAGCUCGCAGUCAAG | 0.347 ± 0.442
59 | GGUCACGUCUCAAUCAACUCACACGAGGGGGGGAAAACCCCUUUACCCUCUACCUCAACAGCUCGCAGUCAAG | 0.472 ± 0.426
60 | GGUCACGUCUCAAUCAACUCUACAGAGGGGGGGAAAACCCCUUUACCCUCACUCUCAACAGCUCGCAGUCAAG | 0.332 ± 0.424
61 | GGUCACGUCUCAAUCAACUCUAUCGAGGGGGGGAAAACCCCUUUACCCUCACAAUCAACAGCUCGCAGUCAAG | 0.599 ± 0.418
62 | GGUCACGUCUCAAUCAACUCUCUCGAGGGGGGGAAAACCCCUUUACCCUCACAAUCAACAGCUCGCAGUCAAG | 0.571 ± 0.435
63 | GGUCACGUCUCAAUCAACUCAAUAGAGGGGGGGAAAACCCCUUUGCCCUCAAUCUCAACAGCUCGCAGUCAAG | 0.451 ± 0.42
64 | GGUCACGUCUCAAUCAACUCCAUAGAGGGGGGGAAAACCCCUUUGCCCUCGAAAUCAACAGCUCGCAGUCAAG | 0.382 ± 0.389
65 | GGUCACGUCUCAAUCAACUCAAUAGAGGGGGGGAAAACCCCUUUGCCCUCAACAUCAACAGCUCGCAGUCAAG | 0.421 ± 0.37
66 | GGUCACGUCUCAAUCAACUCAAUAGAGGGGGGGAAAACCCCUUUGCCCUCGAAAUCAACAGCUCGCAGUCAAG | 0.399 ± 0.404
67 | GGUCACGUCUCAAUCAACUCACUAGAGGGGGGGAAAACCCCUUUGCCCUCAUACUCAACAGCUCGCAGUCAAG | 0.37 ± 0.365
68 | GGUCACGUCUCAAUCAACUCAUUAGAGGGGGGGAAAACCCCUUUGCCCUCAUACUCAACAGCUCGCAGUCAAG | 0.461 ± 0.451
69 | GGUCACGUCUCAAUCAACUCAUUAGAGGGGGGGAAAACCCCUUUGCCCUCAAAAUCAACAGCUCGCAGUCAAG | 0.487 ± 0.428
70 | GGUCACGUCUCAAUCAACUCACUAGAGGGGGGGAAAACCCCUUUGCCCUCCAACUCAACAGCUCGCAGUCAAG | 0.317 ± 0.385
71 | GGUCACGUCUCAAUCAACUCCUUAGAGGGGGGGAAAACCCCUUUGCCCUCAUACUCAACAGCUCGCAGUCAAG | 0.464 ± 0.44
